Most compounds without a hit are left out; they make up all but 10% or so of the library.
ALOX12 inhib: qHTS Assay for Inhibitors of 12-hLO (12-human lipoxygenase); Polyunsaturated fatty acid lipoxygenase ALOX12 (Homo sapiens), P18054; Potency, µM (top dose mostly 57.1 µM), for inactives: at the top dose activity change, negative = inhibition, hits mostly inhibitors; purified 12-hLO, xylenol orange hydroperoxide absorbance; 150,000 compounds, 0.12% hits; further: potency means the concentration at half of the fitted maximal effect; nearly all actives have a fitted effect of over 55% in size
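Hydroperoxide output read as Fe(III)-xylenol orange absorbance, 573-to-405 nm ratio, after 30 min reaction with 40 uM arachidonic acid. Enzyme: 150 nM purified human 12hLO, 15 min compound preincubation; 25 mM Hepes pH 7.0, room temperature.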
GLA spleen mod: qHTS Assay for Inhibitors and Activators of Human alpha-Galactosidase From Spleen Homogenate. Alpha-galactosidase A (Homo sapiens), P06280. human spleen homogenate, 4MU-alpha-Gal fluorescence, 40 min. Potency, µM (titrated, usually from 80 µM), inactives show top-dose activity change, negative = inhibition, most hits filed as inhibitors. 240,000 compounds, 0.008% hits;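 further: potency means the concentration at half of the fitted maximal effect; 0% = enzyme with vehicle and -100% = no enzyme basal signal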
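Human spleen homogenate (1 ug) was the enzyme source, with 4-methylumbelliferyl-alpha-D-galactopyranoside (1 mM final) in pH 5.0 citrate buffer with 0.01% Tween-20. Compounds were titrated; after 40 min at 37C, NaOH/glycine stop, 4-MU fluorescence read; AC50 from Hill fits.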
HPGD block: qHTS Assay for Inhibitors of HPGD (15-Hydroxyprostaglandin Dehydrogenase); Potency, µM, for the others: top-dose activity change, negative = inhibition, usual class: inhibitors; 15-hydroxyprostaglandin dehydrogenase [NAD(+)] (Homo sapiens), P15428; AID 894, 2007; purified HPGD, NADH fluorescence kinetic, PGE2 substrate; 150,000 compounds, 4.3% hits; active means well fitted inhibition curve with a large enough effect, not every such curve was filed as active; inconclusive means small, poorly fitted or top-dose-only effect, or another doubt; inactive means no such curve, though single readings can be large or run the other way; further: potency means the concentration at half of the fitted maximal effect
Target sequence (P15428 whole entry, looked up): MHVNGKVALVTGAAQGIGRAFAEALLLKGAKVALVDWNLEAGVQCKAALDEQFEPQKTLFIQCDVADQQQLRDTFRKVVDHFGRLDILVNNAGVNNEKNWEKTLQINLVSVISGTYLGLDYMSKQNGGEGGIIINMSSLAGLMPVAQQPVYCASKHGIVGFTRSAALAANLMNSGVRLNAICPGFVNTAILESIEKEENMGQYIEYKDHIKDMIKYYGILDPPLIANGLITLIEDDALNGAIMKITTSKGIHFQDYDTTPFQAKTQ
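20 nM HPGD preincubated 15 min at room temperature with compound in 50 mM Tris-HCl pH 8, 0.01% Tween 20. Started with 1 mM NAD+ and 30 uM prostaglandin E2; NADH fluorescence (360/450 nm) read 5 times over 30-s intervals, last minus first.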
ALDH1A1 inh: qHTS Assay for Inhibitors of Aldehyde Dehydrogenase 1 (ALDH1A1) | Aldehyde dehydrogenase 1A1 (Homo sapiens), P00352 | Purified ALDH1A1, NADH fluorescence, propionaldehyde substrate | Potency, µM (doses to about 75.3 µM), for the others: top-dose activity, negative = inhibition, hits mostly inhibitors | 220,000 compounds, 7.3% hits | AID 1030, 2008; active means well fitted inhibition curve with a large enough effect, not every such curve was filed as active; inconclusive means small, poorly fitted or top-dose-only effect, or another doubt; inactive means no such curve, though single readings can be large or run the other way;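 further: potency means the concentration at half of the fitted maximal effect; plate controls were no enzyme wells and a reference inhibitor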
Target sequence (P00352 whole entry, looked up): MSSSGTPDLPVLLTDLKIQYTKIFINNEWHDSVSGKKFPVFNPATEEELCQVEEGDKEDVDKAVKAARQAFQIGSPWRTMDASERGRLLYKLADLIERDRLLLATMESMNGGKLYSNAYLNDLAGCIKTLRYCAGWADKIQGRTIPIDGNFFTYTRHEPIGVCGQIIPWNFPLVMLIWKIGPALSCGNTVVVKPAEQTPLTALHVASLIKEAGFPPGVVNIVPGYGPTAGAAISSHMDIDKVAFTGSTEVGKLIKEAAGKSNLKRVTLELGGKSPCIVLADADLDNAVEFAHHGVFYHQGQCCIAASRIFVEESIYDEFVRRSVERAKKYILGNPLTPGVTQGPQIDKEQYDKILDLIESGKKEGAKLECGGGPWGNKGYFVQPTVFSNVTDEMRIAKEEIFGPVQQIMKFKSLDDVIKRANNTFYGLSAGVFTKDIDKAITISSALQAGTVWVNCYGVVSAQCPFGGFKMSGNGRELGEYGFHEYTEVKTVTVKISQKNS
PNC inhibitor: High Content Assay for Compounds that inhibit the Assembly of the Perinucleolar Compartment; PC3M PTB-GFP, PNC prevalence imaging, 16 h; hits give low values; activity change (PNC), negative = inhibition, % at 10 µM; 140,000 compounds, 3.1% hits; AID 2417, 2010;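 active means readout at or below -70, meaning at least 70% loss of cells showing the perinucleolar compartment, a nuclear body marking cancer cells; inconclusive means readout between -30 and a set limit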;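 further: plate controls were DMSO wells for no effect and camptothecin positive control wells for full effect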
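Read-out is percentage of cells bearing a perinucleolar compartment, from automated 20x imaging of fixed, Hoechst-stained PC3M PTB-GFP cells. Cells were seeded 4 h, then exposed 16 h to compound (23 nl of library stock) in duplicate plates.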
GLA inh pH 4.5: qHTS Assay for Inhibitors of Human alpha-Galactosidase at pH 4.5. Alpha-galactosidase A (Homo sapiens), P06280. purified enzyme, 4-MU-alpha-Gal fluorescence, pH 4.5. activity change, negative = inhibition, % at 105 µM. 230,000 tested, under 10 active;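 further: 0% = full activity with enzyme and -100% = basal without enzyme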
* = called active by the depositor; u = inconclusive; x = no result given; [ ] = dose if it differs, or a comment. Unless noted, the call rests on the fitted dose curve; in most records, active means well fitted curve in the direction sought with a large enough effect; inconclusive means small, poorly fitted or top-dose-only effect, or another doubt; inactive means no such curve, though single readings can be large; an effect the other way counts as inactive or inconclusive. Unless noted, on the % scale 0 is the no-effect control and ±100 the full control effect.

SMILES | ALOX12 inhib | GLA spleen mod | HPGD block | ALDH1A1 inh | PNC inhibitor | GLA inh pH 4.5
Cc1cc2c(c(=O)o1)C(C1C=CCCC1)C(C#N)=C(N)O2 (stereo not drawn) | -25% | -3% | 28µM* | 7.9µM* | 13 | 0
Nc1ccc(O)c2c1C(=O)c1ccccc1C2=O | -10% | 0% | 13µM* | -4% | 9 | 6
CN1C(=O)/C(=C/c2ccccc2OCc2ccc(C(=O)O)cc2)NC1=S | x | 0% | x | 3% | x | 2
CC(C)CN1CCC2(CC1)CCN(C(=O)c1cccc(F)c1)CC2 | -5% | -1% | -23% | 2% | x | x
CCc1ccc(NC(=O)CC2C(=O)N(c3cccc(C)c3)C(=O)N2C2CC2)cc1 (stereo not drawn) | x | -2% | x | 11µM* | x | 11
CCC(c1nnnn1C1CCCC1)N1CCN(Cc2ccccc2)CC1 (stereo not drawn) | 6% | 0% | -6% | 14µM* | u | 5
Cc1c(/C(O)=C2\C(=O)C(=O)N(CCCN(C)C)C2c2ccccc2)cnn1-c1ccccc1 (stereo not drawn) | -15% | 9% | 20µM* | u | 5 | 4
COc1cccc(OCc2nnc(SCC(=O)NCc3ccco3)n2C)c1 | 8% | -4% | -8% | 8% | 7 | -1
COc1ccc(CNC(=O)CCSCc2cccc(Cl)c2)c(OC)c1 | -10% | 4% | 28µM* | u | -24 | 3
CCSc1nc2c(c(=O)[nH]1)C(c1cccs1)C(C(=O)OC)=C(C)N2 (stereo not drawn) | -2% | 3% | u | -14% | 29 | 9
Cc1csc2ncc(C(=O)NCc3ccco3)c(=O)n12 | -3% | 28% | u | u | -100* | 7
CC1(C)CC(=O)C2=C(C1)OC1=C(C(=O)CC(C)(C)C1)C2c1ccc(O)cc1O | u | -6% | 3.2µM* | 0.89µM* | 44 | -5
COc1cccc(NC(=S)N(CCCN2CCN(C)CC2)Cc2ccco2)c1 | x | 3% | x | 2% | x | 1
Cn1nc([N+](=O)[O-])nc1Oc1ccc(C(C)(C)C)cc1 | -2% | -7% | -8% | -14% | -17 | 2
S=C(NCc1ccccn1)Nc1ccc(Cl)cc1 | -7% | 6% | -11% | u | -17 | -17
Cc1cccc(-c2n[nH]c(=S)n2/N=C/c2ccc(C)s2)c1 | -1% | -1% | 4µM* | -1% | u | 4
COc1ccc(C2C(=O)c3ccccc3C2=Nc2ccc(Br)cc2)cc1 (stereo not drawn) | 6% | 4% | 7.1µM* | 28µM* | 67 | -2
O=C(c1ccco1)N1CCN(C(=O)c2cc(-c3ccccn3)nc3ccccc23)CC1 | -9% | 7% | -25% | 3.5µM* | -10 | 2
CCOC(=O)Cc1nnc(NC(=O)CSc2nnc3c4ccccc4n(C(C)C)c3n2)s1 | -2% | 5% | u | 28µM* | -17 | 5
O=C(NC(=S)Nc1ccc(S(=O)(=O)Nc2nccs2)cc1)c1ccccc1 | -12% | 5% | -6% | 32µM* | u | 2
CCC(/C=N/NC(=O)CCCCC(=O)N/N=C/C(CC)CC)CC | 5% | 4% | 1% | 10% | 3 | -12
O=C(O)c1ccccc1NC(=S)NC(=O)c1cccc2ccccc12 | x | -1% | x | u | x | 4
CCc1n[nH]c(=S)n1/N=C/c1ccc(N(CC)CC)cc1 | x | -11% | x | 10µM* | x | -10
CN1CCN(S(=O)(=O)c2ccc(NC(=S)NC(=O)c3ccccc3)cc2)CC1 | -1% | -6% | u | 25µM* | 16 | 3
CCOC(=O)CC(=O)CSc1ncc(C(=O)OCC)c(N)n1 | 2% | -5% | -28% | 22µM* | u | 1
SMILES | ALOX12 inhib | GLA spleen mod | HPGD block | ALDH1A1 inh | PNC inhibitor | GLA inh pH 4.5
Cc1ccc2occ(C(c3nnnn3C3CCCC3)N3CCN(C(=O)c4ccco4)CC3)c(=O)c2c1 (stereo not drawn) | -8% | 10% | -5% | 1.1µM* | 22 | -7
c1ccc(-n2nnnc2SCc2cccc3nsnc23)cc1 | -5% | 24% | u | 14µM* | -10 | -2
CSCCC(=O)Nc1nc(-c2ccccn2)cs1 | x | 0% | x | 28µM* | x | -8
Cc1cccc(C)c1NC(=S)NCCc1ccccn1 | -1% | 15% | -9% | -4% | -105* | -10
O=C(Nc1ccc(N2CCCC2)c(Cl)c1)c1ccc([N+](=O)[O-])o1 | x | 5% | x | 3.5µM* | x | 5
O=C(c1cc(C(F)(F)F)cc(C(F)(F)F)c1)N1CCC2(CC1)CCN(c1ccccn1)CC2 | -18% | 6% | -30% | -8% | x | x
COc1ccccc1/C=N/NC(=O)c1ccc(NC(=O)c2cccc([N+](=O)[O-])c2)cc1 | x | -5% | x | 7.9µM* | x | 1
COC(=O)c1nn(-c2ccc(OC)cc2)c(=O)c2c(N)sc(C)c12 | -2% | 5% | -27% | 7.9µM* | 44 | 4
COCCn1c(=O)c(-c2cccc(C#N)c2)nc2cnc(OCc3ccccc3)nc21 | x | 10% | x | u | x | x
CCOC(=O)c1c(-c2ccccc2)csc1NC(=O)CSc1nnc(C)s1 | -2% | -4% | -8% | -7% | 126 | 2
Cc1cc2cc(CNC(=O)COc3ccccc3)ccc2n1C | x | 15% | x | x | x | 0
CN1CCN(c2ncnc3ccc(-c4ccccc4C(F)(F)F)cc23)CC1 | x | 0% | x | u | x | x
S=C(Nc1ccc(N2CCOCC2)cc1)Nc1ccc2nc(-c3ccco3)c(-c3ccco3)nc2c1 | -14% | -1% | u | 7.1µM* | -21 | -6
C/C(CC(=O)N(C(C)C)C(C)C)=N\NC(=O)COc1ccc(Br)cc1Br | -8% | 1% | -24% | 11% | -109* | 11
C[N+](C)(CC#Cc1ccccc1)CC(=O)c1ccc(Cl)cc1 | 0% | -2% | -1% | 7% | -90* | 1
COCCNC(=O)c1cc2nc3c(c(C(F)(F)F)n2n1)CCc1ccccc1-3 | x | 6% | x | -4% | x | 6
CC(C)N1C(=O)CC2(CC[N+](C)(CCOC(=O)C(c3ccccc3)c3ccccc3)CC2)C1=O (stereo not drawn) | -5% | -21% | u | 25µM* | -27 | -3
COc1ccc(C(=O)N2CCC[C@@]3(CCN(Cc4ccc(C#N)cc4)C3)C2)cc1 | -1% | -4% | 16µM* | u | x | x
Cc1ccccc1OCc1nnc(SCc2nc3ccccc3c(=O)[nH]2)n1C | x | -4% | x | 6% | x | 6
C/C(CCN1CCCc2nc(C)c(C)cc21)=N\OC[C@@H](O)COCc1ccco1 | x | -23%[17.5 µM] | x | u | x | x

Screening data as filed in PubChem BioAssay.
